The text below walks through data of publication PMC5540273 (PLoS ONE, 2017).

Among the test systems are PRKD3; PRKG1; PRKG2; PRKX; PRP4; QSK; RAF1; RET; RIOK1; RIOK2; RIOK3; RIPK1; RIPK2; RIPK4; RIPK5; ROCK1; ROCK2; ROS1.
What all share (conditions): concentration: 1 μM,replicates: in singlicate; n = 1
In a further assay the test system is T1, PRKR.
T1 construct: gene EIF2AK2

Another assay concerns T2, PYK2.
T2 construct: gene PTK2B
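Also: KINOMEscan kinase panel screen.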

Consider `Cn1ccc2ncnc(Oc3ccc(NC(=O)Nc4cc(C(C)(C)C)on4)c(Cl)c3)c21`, for which the “%Inh” value was 0% in the assay with PRKD3; 0% in the assay on PRKG1; 33% in the assay with PRKG2; 0% in the assay with PRKR; 17% with PRKX; 23% in the assay on PRP4. In addition, the “%Inh” value in the assay on PYK2 was 16%; in the assay on QSK, 0%; with RAF1, 78%; with RET it was 100%; in the assay with RIOK1, 2%; with RIOK2 it was 29%. For the same molecule, the “%Inh” value in the assay with RIOK3 turned out to be 1%; in the assay on RIPK1, 15%; in the assay with RIPK2 it was 83%; in the assay on RIPK4, 12%; in the assay on RIPK5 it was 11%; with ROCK1, 3%. The “%Inh” value is recorded as 0% in the assay with ROCK2 and 46% in the assay on ROS1.

With `Cn1ccc2ncnc(Oc3ccc(NC(=O)Nc4cnn(C(C)(C)C)c4)c(Cl)c3)c21`, the “%Inh” value is on record as 4% in the assay on PRKD3; 9% in the assay on PRKG1; 0% in the assay with PRKG2; 17% in the assay on PRKR; 3% with PRKX; 0% in the assay with PRP4. Also, the “%Inh” value came out at 0% in the assay on PYK2; 0% in the assay with QSK; 44% in the assay with RAF1; 100% in the assay with RET; 4% with RIOK1; 29% in the assay on RIOK2. Moreover, the “%Inh” value is 0% in the assay on RIOK3; 12% in the assay with RIPK1; 40% with RIPK2; 0% with RIPK4; 0% in the assay on RIPK5; 6% with ROCK1. Besides, the “%Inh” value with ROCK2 and in the assay with ROS1 was 0% throughout.

As for `Cc1n[nH]c2cc(Nc3ccnc(Nc4cccc(CN5CCOCC5)c4)n3)ccc12` [GW682569], the “%Inh” value was 18% in the assay with PRKD3; 0% in the assay with PRKG1; 3% in the assay with PRKG2; 23% with PRKR; 0% with PRKX; 65% in the assay on PRP4. The “%Inh” value with PYK2 turned out to be 0%; in the assay on QSK, 0%; in the assay on RAF1 it was 0%; in the assay on RET it was 56%; with RIOK1, 100%; in the assay with RIOK2, 84%. Also, the “%Inh” value with RIOK3 is listed as 96.5%; in the assay on RIPK1, 4%; in the assay with RIPK2, 79%; in the assay with RIPK4 it was 62%; in the assay with RIPK5 it was 0%; with ROCK1 it was 27%. Also, the entries for the “%Inh” value with ROCK2 and in the assay with ROS1 were 1% and 57%, respectively.

Consider `C[C@@H]1CNc2c(sc3ccc4nc(-c5ccc(O)cc5)ccc4c23)C(=O)N1`, for which the “%Inh” value worked out at 43% in the assay with PRKD3; 12% in the assay with PRKG1; 61% with PRKG2; 0% in the assay with PRKR; 0% in the assay on PRKX; 12% in the assay with PRP4. The “%Inh” value in the assay with PYK2 was found to be 19%; in the assay with QSK it was 0%; in the assay with RAF1 it was 0%; in the assay on RET, 13%; with RIOK1, 0%; in the assay with RIOK2, 18%. The “%Inh” value came to 3% with RIOK3; 0% with RIPK1; 27% with RIPK2; 3% in the assay on RIPK4; 27% in the assay on RIPK5; 65% in the assay with ROCK1. Further, the “%Inh” value in the assay with ROCK2 is 51%; in the assay on ROS1, 0%.

For the molecule `CCn1c(-c2nonc2N)nc2cncc(CNC3CCNCC3)c21.Cl` [SB-747651], the “%Inh” value with PRKD3 turned out to be 50%; with PRKG1, 74%; in the assay on PRKG2, 86%; in the assay on PRKR, 0%; in the assay on PRKX it was 55%; in the assay on PRP4 it was 20%. Further, the “%Inh” value in the assay on PYK2 is recorded as 0%; in the assay with QSK, 1%; in the assay with RAF1, 97.5%; in the assay on RET it was 5%; with RIOK1, 30%; in the assay on RIOK2, 0%. Moreover, the “%Inh” value amounted to 6% in the assay on RIOK3; 0% in the assay on RIPK1; 5% in the assay with RIPK2; 19% in the assay with RIPK4; 0% in the assay on RIPK5; 0% with ROS1.

In the case of `O=C(NOCC1CC1)c1cc(Br)c(F)c(F)c1Nc1ccc(I)cc1Cl`, the “%Inh” value is on record as 0% in the assay with PRKD3; 0% in the assay on PRKG1; 0% with PRKG2; 0% in the assay with PRKR; 0% in the assay on PRKX; 32% in the assay on PRP4. Further, the “%Inh” value in the assay on PYK2 is given as 0%; in the assay on QSK, 0%; in the assay with RAF1, 0%; in the assay on RET it was 6%; in the assay on RIOK1 it was 0%; in the assay on RIOK2, 0%. In addition, the “%Inh” value in the assay with RIOK3, in the assay with RIPK1, in the assay on RIPK2, with RIPK4, with RIPK5 and in the assay on ROCK1 was 0% throughout. The “%Inh” value with ROCK2 and in the assay with ROS1 was 0% each time.

With `CC(C(=O)NC1CCN(c2ccnc(Nc3ccc(F)cc3)n2)C1)c1ccc(Cl)cc1` (stereo not shown) [GSK1379713], the “%Inh” value is recorded as 2% in the assay with PRKD3; 9% with PRKG1; 0% in the assay on PRKG2; 0% with PRKR; 6% in the assay with PRKX; 0% with PRP4. For the same molecule, the “%Inh” value was 0% in the assay on QSK; 0% in the assay on RAF1; 0% in the assay with RET; 35% with RIOK1; 0% in the assay with RIOK2; 0% in the assay with RIOK3. Moreover, the “%Inh” value in the assay with RIPK1 worked out at 6%; in the assay on RIPK2, 0%; in the assay on RIPK4 it was 0%; with RIPK5, 0%; in the assay on ROCK1 it was 27%; in the assay on ROCK2, 10%. Further, in the assay with ROS1, the “%Inh” value is listed as 53%.

For `Cc1cccc2c(-c3ccncc3)c(-c3ccc(F)cc3)nn12.Cl` [GW461487], the “%Inh” value in the assay on PRKD3 is on record as 0%; in the assay with PRKG1, 9%; in the assay with PRKG2 it was 8%; in the assay with PRKR it was 0%; in the assay on PRKX, 3%; with PRP4 it was 7%. The “%Inh” value with PYK2 was 22%; with QSK, 15%; in the assay with RAF1 it was 11%; in the assay with RET, 18%; in the assay with RIOK1, 0%; in the assay with RIOK2 it was 100%. For the same molecule, the “%Inh” value with RIOK3 was determined as 0%; with RIPK1 it was 0%; in the assay with RIPK2 it was 48%; with RIPK4, 0%; with RIPK5 it was 0%; in the assay on ROCK1 it was 18%. Also, the “%Inh” value in the assay on ROCK2 is reported as 12%; in the assay on ROS1, 0%.

Regarding `NC(=O)c1ccc(-c2cc3ncnc(SCC(=O)O)c3s2)cc1`, the “%Inh” value in the assay on PRKD3 amounted to 0%; with PRKG1, 0%; in the assay on PRKG2, 0%; in the assay on PRKR, 100%; in the assay on PRKX, 0%; with PRP4, 44%. The “%Inh” value with QSK came out at 0%; with RAF1, 3%; in the assay on RET, 0%; in the assay on RIOK1, 0%; in the assay on RIOK2, 0%; with RIOK3, 19%. In addition, the “%Inh” value in the assay on RIPK1 worked out at 0%; with RIPK2 it was 18%; in the assay on RIPK4 it was 3%; in the assay on RIPK5, 0%; with ROCK1, 0%; in the assay with ROCK2, 0%. The “%Inh” value in the assay with ROS1 is given as 0%.

Take `Cl.Nc1n[nH]c2cc(-c3ccccn3)ccc12` [GSK2189892]: the “%Inh” value was found to be 0% in the assay on PRKD3; 0% with PRKG1; 0% with PRKG2; 0% with PRKR; 13% with PRKX; 24% with PRP4. In addition, the “%Inh” value with PYK2 is 0%; in the assay with QSK, 0%; in the assay on RAF1, 6%; in the assay with RET, 2%; with RIOK1, 47%; with RIOK2, 0%. The “%Inh” value is 24% in the assay with RIOK3; 0% with RIPK1; 0% in the assay with RIPK2; 4% with RIPK4; 6% in the assay with RIPK5; 0% with ROCK1. Also, the “%Inh” value in the assay on ROCK2 is given as 5%; in the assay with ROS1 it was 12%.
